# Experimental data from PubChem BioAssay.
# Activity calls are given as the source filed them.
# Tests used:
# [1] = test system: PRMT1 (protein arginine N-methyltransferase 1); experiment: PRMT1 binders on small-molecule microarrays, primary screen, biochemical, small-molecule microarray, 635 nm fluorescence (AID 1088); details: small-molecule microarray binding, higher = more signal;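 note: binding of Prmt1 protein to compounds spotted on small-molecule microarray slides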
# [2] = yeast growth modulation, basal conditions, primary screen, YJM789 clinical isolate, OD600, 24 h (AID 1089);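 note: growth of clinical yeast isolate S. cerevisiae YJM 789 seeded 1000 cells per well; test concentration not given here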; details: S. cerevisiae YJM789 growth, higher = more signal, called active from +8 up or from −8 down
# [3] = fission yeast growth modulation, primary screen, strain 972, OD600, 24 h, no modulator (AID 1090);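 note: basal condition with compound alone and no growth modifier present; test concentration not given here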; details: S. pombe 972 growth, higher = more signal, called active from +8 up or from −8 down
# [4] = S. cerevisiae growth modulation with rapamycin, primary screen, strain BY4716, OD600, 96 h (AID 1091); details: higher = more signal, called active from +8 up or from −8 down; note: test concentration not given here
# [5] = target: Torsin-1A-interacting protein 2 (Homo sapiens) (UniProt Q8NFQ8); experiment: LULL1 binders on small-molecule microarray, primary screen, cell lysate, human LULL1 lysate, 635/667 nm fluorescence (AID 1092); details: hLULL1 lysate binding, 635 nm fluorescence, higher = more signal;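 note: probe is lysate of COS7 cells overexpressing human LULL1; score merges per-feature 667 nm fluorescence with signal-to-noise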
# [6] = E. coli growth modulation, two-sided OD650, primary screen, E. coli filamentation project, strain DRC41, 24 h (AID 1093); details: OD650, 24 h, higher = more signal, called active from +8 up or from −8 down;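 note: MC1000 strain lacking acrAB efflux and sulA so SOS filamentation is blocked; test concentration not given here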
# [7] = small-molecule microarray binders of probe aLefty2, primary screen, biochemical, biotinylated probe, 635/667 nm fluorescence (AID 1094); details: higher = more signal;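 note: score merges spot fluorescence near 667 nm with spot signal-to-noise ratio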
# [8] = test system: Noggin (protein binding on small-molecule microarray); experiment: Noggin binders on small-molecule microarray, primary screen, biochemical, 635/667 nm fluorescence (AID 1095); details: 635 nm fluorescence, higher = more signal;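 note: score merges 667 nm feature fluorescence with signal to noise over triplicate slides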
# [9] = target: Neurogenic locus notch homolog protein 3 (Homo sapiens) (UniProt Q9UM47); experiment: NOTCH3 binders on small-molecule microarray, primary screen, biochemical, 635/667 nm fluorescence (AID 1096); details: NOTCH3 binding, 635 nm fluorescence, higher = more signal
# [10] = small-molecule microarray binders of probe aEGFR, primary screen, biochemical, biotinylated probe, 635/667 nm fluorescence (AID 1097); details: higher = more signal;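 note: probe is a biotinylated anti-EGFR antibody binding compounds printed on slides; score combines fluorescence near 667 nm and signal to noise of each spot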
# Neurogenic locus notch homolog protein 3 (Homo sapiens), sequence (Q9UM47 whole entry, looked up): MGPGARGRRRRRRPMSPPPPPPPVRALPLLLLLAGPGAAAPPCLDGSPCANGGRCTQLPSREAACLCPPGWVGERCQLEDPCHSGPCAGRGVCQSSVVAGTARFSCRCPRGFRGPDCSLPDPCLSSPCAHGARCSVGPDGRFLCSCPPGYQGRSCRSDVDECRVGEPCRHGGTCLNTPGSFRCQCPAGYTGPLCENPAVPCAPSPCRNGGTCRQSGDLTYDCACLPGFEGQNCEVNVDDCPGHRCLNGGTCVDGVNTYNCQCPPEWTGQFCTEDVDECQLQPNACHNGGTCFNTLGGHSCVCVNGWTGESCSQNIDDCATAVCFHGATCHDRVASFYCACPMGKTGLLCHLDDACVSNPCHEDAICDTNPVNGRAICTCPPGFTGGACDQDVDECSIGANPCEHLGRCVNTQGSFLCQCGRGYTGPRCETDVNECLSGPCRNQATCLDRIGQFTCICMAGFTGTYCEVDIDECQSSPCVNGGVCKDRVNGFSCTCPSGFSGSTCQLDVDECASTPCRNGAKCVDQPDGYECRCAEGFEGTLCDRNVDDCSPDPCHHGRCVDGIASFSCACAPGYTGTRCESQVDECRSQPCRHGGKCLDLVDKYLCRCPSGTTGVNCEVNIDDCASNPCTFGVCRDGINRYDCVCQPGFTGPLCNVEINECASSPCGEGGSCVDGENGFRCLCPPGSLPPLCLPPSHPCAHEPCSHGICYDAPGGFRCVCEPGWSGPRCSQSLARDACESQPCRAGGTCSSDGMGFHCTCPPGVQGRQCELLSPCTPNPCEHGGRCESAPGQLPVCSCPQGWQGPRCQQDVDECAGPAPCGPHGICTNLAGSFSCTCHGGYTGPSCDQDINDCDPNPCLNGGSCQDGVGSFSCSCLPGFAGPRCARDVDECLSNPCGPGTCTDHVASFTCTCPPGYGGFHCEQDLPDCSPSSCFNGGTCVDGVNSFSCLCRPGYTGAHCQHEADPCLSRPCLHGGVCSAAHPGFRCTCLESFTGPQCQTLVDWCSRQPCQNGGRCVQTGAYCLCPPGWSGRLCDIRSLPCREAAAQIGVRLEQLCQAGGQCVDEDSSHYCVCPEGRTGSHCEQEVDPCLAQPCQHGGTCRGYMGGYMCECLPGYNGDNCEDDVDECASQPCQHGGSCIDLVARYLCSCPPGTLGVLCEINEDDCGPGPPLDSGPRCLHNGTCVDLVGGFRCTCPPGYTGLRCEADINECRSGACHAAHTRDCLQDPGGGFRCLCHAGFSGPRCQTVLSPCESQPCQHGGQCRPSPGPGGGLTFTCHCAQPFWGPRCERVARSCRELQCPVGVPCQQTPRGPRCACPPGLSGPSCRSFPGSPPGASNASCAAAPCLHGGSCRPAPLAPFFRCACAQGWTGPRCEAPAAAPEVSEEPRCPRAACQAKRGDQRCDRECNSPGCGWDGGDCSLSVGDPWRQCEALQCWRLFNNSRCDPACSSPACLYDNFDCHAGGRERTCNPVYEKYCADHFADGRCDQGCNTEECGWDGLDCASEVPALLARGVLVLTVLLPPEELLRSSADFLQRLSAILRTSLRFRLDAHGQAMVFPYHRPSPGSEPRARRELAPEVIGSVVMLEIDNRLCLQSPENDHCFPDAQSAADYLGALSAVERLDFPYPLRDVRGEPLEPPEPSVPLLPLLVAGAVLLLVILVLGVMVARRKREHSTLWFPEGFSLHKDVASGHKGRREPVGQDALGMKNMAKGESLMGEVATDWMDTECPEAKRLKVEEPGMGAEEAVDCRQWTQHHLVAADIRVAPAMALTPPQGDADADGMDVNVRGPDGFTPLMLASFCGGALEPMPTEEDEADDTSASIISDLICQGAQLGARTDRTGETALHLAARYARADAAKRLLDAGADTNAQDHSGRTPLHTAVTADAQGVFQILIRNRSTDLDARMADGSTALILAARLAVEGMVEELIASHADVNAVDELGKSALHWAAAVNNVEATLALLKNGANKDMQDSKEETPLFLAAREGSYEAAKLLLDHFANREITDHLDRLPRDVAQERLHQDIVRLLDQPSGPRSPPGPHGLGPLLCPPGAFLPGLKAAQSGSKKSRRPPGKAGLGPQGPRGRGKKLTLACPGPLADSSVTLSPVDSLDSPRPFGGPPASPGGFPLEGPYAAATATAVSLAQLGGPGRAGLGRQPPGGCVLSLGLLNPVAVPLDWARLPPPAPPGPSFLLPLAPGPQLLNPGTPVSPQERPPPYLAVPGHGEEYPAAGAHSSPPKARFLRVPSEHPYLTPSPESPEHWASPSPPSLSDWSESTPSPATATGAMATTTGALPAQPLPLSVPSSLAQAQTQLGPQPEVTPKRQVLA
# Torsin-1A-interacting protein 2 (Homo sapiens), sequence (Q8NFQ8 whole entry, looked up): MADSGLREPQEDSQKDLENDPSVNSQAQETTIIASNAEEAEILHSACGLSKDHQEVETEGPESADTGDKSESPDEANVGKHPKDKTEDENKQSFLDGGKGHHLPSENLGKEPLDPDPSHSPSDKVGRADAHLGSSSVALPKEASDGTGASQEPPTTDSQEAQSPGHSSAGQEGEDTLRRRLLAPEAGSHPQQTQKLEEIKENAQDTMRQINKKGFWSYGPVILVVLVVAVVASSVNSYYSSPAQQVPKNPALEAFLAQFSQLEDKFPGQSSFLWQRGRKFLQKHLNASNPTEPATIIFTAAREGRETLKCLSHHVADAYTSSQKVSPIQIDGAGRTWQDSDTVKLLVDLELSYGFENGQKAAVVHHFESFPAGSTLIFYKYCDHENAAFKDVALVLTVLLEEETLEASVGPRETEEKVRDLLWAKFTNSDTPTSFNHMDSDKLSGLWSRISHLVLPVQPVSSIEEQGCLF
compound,measurement,setting,value
[N-]=[N+]=Nc1ccccc1C[C@@]1(C(=O)O)N=C(c2ccc(OCCCO)cc2)O[C@@H]1c1ccccc1,composite z-score,[1],0.616
same,z-score,[2],-0.0525 (inactive)
same,z-score,[3],-0.85 (inactive)
same,z-score,[4],-1.45 (inactive)
same,composite z-score,[5],3.43
same,z-score,[6],-0.0393 (inactive)
same,composite z-score,[7],0.0917
same,composite z-score,[8],-0.272
same,composite z-score,[9],0.697
same,composite z-score,[10],-0.0952
Cc1ccc(F)cc1S(=O)(=O)N[C@@H]1CCN(Cc2ccc(Oc3ccccc3)cc2)C1,composite z-score,[1],-0.434
same,z-score,[2],-21.2 (active)
same,z-score,[3],-21.4 (active)
same,z-score,[4],-3.22 (inactive)
same,composite z-score,[5],-0.367
same,z-score,[6],-14.1 (active)
same,composite z-score,[7],-0.0073
same,composite z-score,[8],0.966
same,composite z-score,[9],0.551
same,composite z-score,[10],-0.0953
CO[C@H]1O[C@H](CO)[C@@H](OC(=O)Nc2ccccc2-c2ccccc2)[C@H](OC(=O)Nc2ccc3c(c2)OCO3)[C@@H]1OC(=O)Nc1ccc2c(c1)OCO2,composite z-score,[1],1.53
same,z-score,[2],2.06 (inactive)
same,z-score,[3],0.798 (inactive)
same,z-score,[4],6.35 (inactive)
same,composite z-score,[5],3.16
same,z-score,[6],0.0976 (inactive)
same,composite z-score,[7],-0.0269
same,composite z-score,[8],0.91
same,composite z-score,[9],1.07
same,composite z-score,[10],-0.0177
O=C1OCC=C[C@H]2OC34C=CCN(c5ccc(Cl)cc5)C(=O)[C@H]3N(CCCCCO)C(=O)[C@@H]4[C@@H]12 (stereo not given in full),composite z-score,[1],-0.449
same,z-score,[2],-0.984 (inactive)
same,z-score,[3],-1.03 (inactive)
same,z-score,[4],-0.497 (inactive)
same,composite z-score,[5],2.58
same,z-score,[6],1 (inactive)
same,composite z-score,[7],-0.117
same,composite z-score,[8],-1.64
same,composite z-score,[9],-0.68
same,composite z-score,[10],-0.208
COCC(=C=CC[C@H](O)c1cccc(OCCO)c1)C[C@H](O)c1ccccn1,composite z-score,[1],1.02
same,z-score,[2],0.941 (inactive)
same,z-score,[3],0.44 (inactive)
same,z-score,[4],0.371 (inactive)
same,composite z-score,[5],1.88
same,z-score,[6],0.559 (inactive)
same,composite z-score,[7],-0.166
same,composite z-score,[8],0.704
same,composite z-score,[9],0.0673
same,composite z-score,[10],0.0149
CCCCN1CC=CC23O[C@@H]4C=CCOC(=O)[C@@H]4[C@H]2C(=O)N(CCCO)[C@@H]3C1=O (stereo not given in full),composite z-score,[1],0.412
same,z-score,[2],0.228 (inactive)
same,z-score,[3],-0.399 (inactive)
same,z-score,[4],-0.191 (inactive)
same,composite z-score,[5],2.41
same,z-score,[6],1.42 (inactive)
same,composite z-score,[7],-0.145
same,composite z-score,[8],-0.957
same,composite z-score,[9],-0.366
same,composite z-score,[10],-0.285
CC(C)(C)OC(=O)CC[C@]1(C(=O)NCCN2CCOCC2)N=C(c2ccc(OCCCO)cc2)O[C@H]1c1ccccc1N=[N+]=[N-],composite z-score,[1],1.49
same,z-score,[2],-0.417 (inactive)
same,z-score,[3],-0.437 (inactive)
same,z-score,[4],-0.535 (inactive)
same,composite z-score,[5],3.38
same,z-score,[6],0.102 (inactive)
same,composite z-score,[7],0.373
same,composite z-score,[8],-0.238
same,composite z-score,[9],0.412
same,composite z-score,[10],0.0988
